Bioassay records (PubChem BioAssay)
GLD-1 TGE inh = GLD-1-TGE RNA interaction inhibition (C. elegans). Q17339. purified GLD-1 + fluorescein TGE RNA, fluorescence polarization. 320,000 tested, 0.44% active. inhibition, % at 5.96 µM. AID 2280;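 active = percent inhibition above a per-plate cutoff, the plate mean of test compounds plus 3 SD, cut at about 30% in these data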
Cardiac RTF inh = cardiac RTF calcium desensitization; P19429+P45379; IANBD-labeled cardiac RTF, Ca2+ fluorescence; inhibition, % at 7.15 µM; 340,000 tested, 0.12% active;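 active = inhibition above the mean inhibition of all tested compounds plus 3 SD, cut at about 17% in these data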;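 note: assay run at fixed EC70 calcium of 1.6 mM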
E coli Lon inh = inhibits E. coli Lon protease. P0A9M0. purified E. coli Lon protease, fluorescence polarization. inhibition, % at 7.94 µM. 360,000 tested, 0.42% active. AID 602123; in the data active = inhibition above about 13%, passing the limit was not always enough
Target sequence (P0A9M0 whole entry, looked up): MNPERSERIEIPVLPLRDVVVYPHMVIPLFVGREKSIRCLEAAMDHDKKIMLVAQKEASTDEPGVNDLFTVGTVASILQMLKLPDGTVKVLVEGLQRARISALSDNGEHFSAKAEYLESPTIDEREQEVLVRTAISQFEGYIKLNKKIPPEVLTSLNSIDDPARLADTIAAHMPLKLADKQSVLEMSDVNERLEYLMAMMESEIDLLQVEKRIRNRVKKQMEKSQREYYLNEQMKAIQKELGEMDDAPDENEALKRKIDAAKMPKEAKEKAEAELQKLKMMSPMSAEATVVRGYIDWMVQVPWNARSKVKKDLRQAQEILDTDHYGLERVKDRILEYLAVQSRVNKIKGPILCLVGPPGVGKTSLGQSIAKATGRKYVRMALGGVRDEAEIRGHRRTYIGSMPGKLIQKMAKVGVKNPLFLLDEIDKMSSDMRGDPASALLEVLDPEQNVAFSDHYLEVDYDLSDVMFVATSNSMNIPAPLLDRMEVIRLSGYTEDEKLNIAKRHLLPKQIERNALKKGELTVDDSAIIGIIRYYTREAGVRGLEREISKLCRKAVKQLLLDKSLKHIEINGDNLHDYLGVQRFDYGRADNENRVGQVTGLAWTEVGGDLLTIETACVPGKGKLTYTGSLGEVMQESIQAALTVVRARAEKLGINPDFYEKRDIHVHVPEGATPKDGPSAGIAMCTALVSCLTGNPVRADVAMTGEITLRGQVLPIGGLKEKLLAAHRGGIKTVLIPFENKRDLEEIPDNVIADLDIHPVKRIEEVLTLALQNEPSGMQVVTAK
RTF Ca sens act = increases calcium sensitivity of human cardiac regulated thin filaments; IANBD-labeled TnC RTF fluorescence at EC20 calcium; 0% EC20 calcium, 100% full calcium; AID 493008; activation, % at 7.2 µM; 340,000 tested, 0.24% active;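 active = activation above the mean over all tested compounds plus 3 SD, cut at about 30% in these data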;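 note: rise in fluorescence read as greater calcium sensitivity of cardiac thin filaments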
BCLXL inh = blocks human Bcl-xL binding to Bim BH3 peptide; Q07817; GST-Bcl-xL / FITC-Bim BH3 peptide fluorescence polarization; inhibition, % at 10.9 µM; 320,000 tested, 0.7% active; AID 2129;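 active = inhibition above the mean of all tested compounds plus 3 SD, cutoff set per campaign, cut at about 30% in these data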;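 note: inhibitors lower millipolarization by displacing the labeled peptide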
eLon confirm = confirmation of E. coli Lon protease inhibitors | shares compounds with E coli Lon inh | purified E. coli Lon, fluorescence polarization | inhibition, % at 7.94 µM | 1,400 tested, 31% active | AID 602230; in the data active = inhibition above about 16%
A number is an active result. This is a sample that favours compounds with a hit; in the whole collection about 1.2% have one here.

Results for CC(=O)Nc1cccc(NC(=O)CSc2nc(=O)n(CCN3CCOCC3)c3c2CCC3)c1 ?
GLD-1 TGE inh: inactive; Cardiac RTF inh: inactive; E coli Lon inh: 105.2; RTF Ca sens act: inactive; BCLXL inh: inactive; eLon confirm: inactive

Results for N#CC(CCc1ccc([N+](=O)[O-])cc1)(CCc1ccc([N+](=O)[O-])cc1)C(N)=O ?
Cardiac RTF inh: inactive; E coli Lon inh: 52; RTF Ca sens act: inactive; eLon confirm: 31

Results for C=CCNC(=O)/C(C#N)=C/c1ccc(C)o1 ?
GLD-1 TGE inh: inactive; Cardiac RTF inh: inactive; E coli Lon inh: inactive; RTF Ca sens act: inactive; BCLXL inh: inactive

How did CC1(C)CC(=O)C(C=Nc2cccnc2/N=C/C2=C(O)CC(C)(C)CC2=O)=C(O)C1 do in these assays?
GLD-1 TGE inh: 118; Cardiac RTF inh: inactive; E coli Lon inh: 52; RTF Ca sens act: inactive; BCLXL inh: 58; eLon confirm: inactive

How did CN(C)c1ccc(Sc2nnc(NC(=O)Nc3ccc(Cl)cc3Cl)s2)cc1 do in these assays?
GLD-1 TGE inh: inactive; Cardiac RTF inh: inactive; E coli Lon inh: inactive; RTF Ca sens act: inactive; BCLXL inh: inactive

How did COc1cccc2c1C(=O)c1c(O)c3c(c(O)c1C2=O)C[C@](O)(C(C)=O)C[C@H]3O[C@@H]1C[C@@H](N)[C@@H](O)[C@@H](C)O1 do in these assays?
GLD-1 TGE inh: active; Cardiac RTF inh: inactive; E coli Lon inh: active; RTF Ca sens act: 183.6; BCLXL inh: active; eLon confirm: active

How did COC(=O)C1=C(C)NC(C)=C(C(=O)OCC2CCCO2)C1c1cccc(Cl)c1 (stereo not given) do in these assays?
GLD-1 TGE inh: inactive; Cardiac RTF inh: inactive; E coli Lon inh: 21.8; RTF Ca sens act: inactive; BCLXL inh: inactive; eLon confirm: inactive

What do the screens show for `Cc1ccc(CN2CC[C@H]3C=CCc4cccc(c43)C2)cc1`?
GLD-1 TGE inh: inactive; Cardiac RTF inh: inactive; E coli Lon inh: inactive; RTF Ca sens act: inactive; BCLXL inh: inactive

Results for CCOC(=O)C1C(c2ccccc2)C(C(=O)OCC)C1c1ccccc1 (stereo not given) ?
GLD-1 TGE inh: inactive; Cardiac RTF inh: inactive; E coli Lon inh: inactive; RTF Ca sens act: inactive; BCLXL inh: inactive

What do the screens show for `Cc1c(C(=O)O)cccc1-c1ccc(/C=C2/NC(=O)N(c3ccccc3)C2=O)o1`?
GLD-1 TGE inh: inactive; Cardiac RTF inh: inactive; E coli Lon inh: inactive; RTF Ca sens act: inactive; BCLXL inh: inactive

What do the screens show for `Cc1ccc2c(c1)[C@H]1[C@H](CO2)[C@H](c2ccccc2)[C@]2(C)C(=O)N(Cc3ccc(Cl)cc3)CC(=O)N12`?
GLD-1 TGE inh: inactive; Cardiac RTF inh: inactive; E coli Lon inh: inactive; RTF Ca sens act: inactive; BCLXL inh: inactive

Results for CC1C2(C)OC(=N)C(C#N)(C(C)O2)C1(C#N)C#N (stereo not given) ?
GLD-1 TGE inh: inactive; Cardiac RTF inh: inactive; E coli Lon inh: 22; RTF Ca sens act: inactive; BCLXL inh: 52; eLon confirm: 35

Results for CN1CCc2nc(SCC(=O)Nc3ccc(OC(F)(F)F)cc3)c(C#N)c(-c3cccs3)c2C1 ?
GLD-1 TGE inh: inactive; Cardiac RTF inh: inactive; E coli Lon inh: inactive; RTF Ca sens act: inactive; BCLXL inh: inactive

How did Oc1ccc(/C=N/NC(=S)Nc2cccnc2)c(O)c1O do in these assays?
Cardiac RTF inh: inactive; E coli Lon inh: 24.0; RTF Ca sens act: inactive; eLon confirm: 26.9

How did COc1ccc(S(=O)(=O)N2CCN(Cc3ccc4c(c3)OCO4)CC2)cc1 do in these assays?
GLD-1 TGE inh: inactive; Cardiac RTF inh: inactive; E coli Lon inh: 43.1; RTF Ca sens act: inactive; BCLXL inh: inactive; eLon confirm: inactive

Results for OC(C#Cc1ccccn1)c1cccs1 (stereo not given) ?
GLD-1 TGE inh: inactive; Cardiac RTF inh: inactive; E coli Lon inh: 30.3; RTF Ca sens act: inactive; BCLXL inh: 42.3; eLon confirm: inactive

How did CC(=O)n1nc(-c2ccc(C)cc2)nc1NCc1ccc(F)cc1 do in these assays?
Cardiac RTF inh: inactive; E coli Lon inh: 18.2; RTF Ca sens act: inactive; eLon confirm: inactive

What do the screens show for `Cc1cc(F)ccc1Oc1cc(NN2CCCCC2)c([N+](=O)[O-])cc1[N+](=O)[O-]`?
GLD-1 TGE inh: inactive; Cardiac RTF inh: inactive; E coli Lon inh: inactive; RTF Ca sens act: inactive; BCLXL inh: inactive

How did C=CCNC(=O)c1c(CSc2ccc(Cl)cc2)noc1C(=O)NCCC do in these assays?
GLD-1 TGE inh: inactive; Cardiac RTF inh: inactive; E coli Lon inh: inactive; RTF Ca sens act: inactive; BCLXL inh: inactive

Results for Cc1ccc(/C=C/C(=O)O)cc1S(=O)(=O)NC1CCS(=O)(=O)C1 (stereo not given) ?
GLD-1 TGE inh: inactive; Cardiac RTF inh: inactive; E coli Lon inh: 15; RTF Ca sens act: inactive; BCLXL inh: inactive; eLon confirm: inactive

Results for Cc1ccc(C(=O)Nn2c(O)c(C=C3N=c4ccccc4=N3)sc2=S)cc1 ?
GLD-1 TGE inh: inactive; Cardiac RTF inh: inactive; E coli Lon inh: 26.3; RTF Ca sens act: inactive; BCLXL inh: inactive; eLon confirm: 32.6

What do the screens show for `CN1CC=C2C(C#N)=C(N)C(C#N)(C#N)[C@H](c3ccoc3)[C@H]2C1`?
GLD-1 TGE inh: 99; Cardiac RTF inh: inactive; E coli Lon inh: 130; RTF Ca sens act: 50; BCLXL inh: 146; eLon confirm: 109

How did Cc1cccc(-c2cccc(NC(=O)C3CCCN(C(=O)c4csc(C)n4)C3)c2)c1 (stereo not given) do in these assays?
GLD-1 TGE inh: inactive; Cardiac RTF inh: inactive; E coli Lon inh: 79; RTF Ca sens act: inactive; BCLXL inh: inactive; eLon confirm: inactive

What do the screens show for `Cc1nn(Cc2ccccc2)c(Cl)c1/C=C/C(=O)OC(C)C(=O)N1CCCC1` (stereo not given)?
GLD-1 TGE inh: inactive; Cardiac RTF inh: inactive; E coli Lon inh: inactive; RTF Ca sens act: inactive; BCLXL inh: inactive

Results for CC12CCC(C/C1=N\N=C1\NC(=O)/C(=C\c3ccc(Cl)cc3)S1)C2(C)C (stereo not given) ?
GLD-1 TGE inh: inactive; Cardiac RTF inh: inactive; E coli Lon inh: inactive; RTF Ca sens act: inactive; BCLXL inh: inactive

What do the screens show for `Cc1cc2cc(CCNC(=O)c3ccc(C)c([N+](=O)[O-])c3)c(=O)[nH]c2cc1C`?
GLD-1 TGE inh: inactive; Cardiac RTF inh: inactive; E coli Lon inh: inactive; RTF Ca sens act: inactive; BCLXL inh: inactive

What do the screens show for `c1c2c(cc3sc(N4CCOCC4)nc13)OCCO2`?
GLD-1 TGE inh: inactive; Cardiac RTF inh: inactive; E coli Lon inh: inactive; RTF Ca sens act: inactive; BCLXL inh: inactive

What do the screens show for `Cc1cc2cc(CNC(=O)c3ccc(C)c([N+](=O)[O-])c3)ccc2[nH]1`?
GLD-1 TGE inh: inactive; Cardiac RTF inh: inactive; E coli Lon inh: 22; RTF Ca sens act: inactive; BCLXL inh: inactive; eLon confirm: inactive

What do the screens show for `Cc1ccc(N2C=Nc3ccc(C)c4nc(C)cc2c34)cc1`?
GLD-1 TGE inh: inactive; Cardiac RTF inh: inactive; E coli Lon inh: 18.1; RTF Ca sens act: inactive; BCLXL inh: inactive; eLon confirm: inactive

Results for COc1ccc2c(c1O)Cc1ccccc1C2=O ?
GLD-1 TGE inh: inactive; Cardiac RTF inh: inactive; E coli Lon inh: 34; RTF Ca sens act: inactive; BCLXL inh: inactive; eLon confirm: 22

How did COC(=O)C1=C(C)NC(=O)/C1=C\c1cc(C)n(-c2c(C)cccc2C)c1C do in these assays?
GLD-1 TGE inh: inactive; Cardiac RTF inh: inactive; E coli Lon inh: inactive; RTF Ca sens act: inactive; BCLXL inh: inactive
